MARV entry inh = qHTS for inhibitors of binding or entry into cells for Marburg Virus; AID 540276, 2011; Marburg virus pseudotyped entry inhibition, cell reporter; 300,000 compounds, 1.8% hits; Potency, µM (series often up to 37.8 µM), usual class: inhibitors; calls by dose curve; tested in HEK293 cells
Lassa entry inh = qHTS for Inhibitors of binding or entry into cells for Lassa Virus; Potency, µM (titrated, usually from 37.9 µM), hits mostly inhibitors; 300,000 compounds, 1.2% hits; Lassa virus pseudotype entry inhibition, cell reporter; AID 540256, 2011; calls by dose curve; tested in HEK293 cells; note: nearly all actives have a fitted effect of over 50% in size
HCMV antiviral = qHTS Assay for inhibitors of the human cytomegalovirus (HCMV). HFF cells, HCMV-luciferase reporter, 72 h; stronger effect = lower value. activity change, negative = inhibition, % at 57.5 µM. 410,000 compounds, 4.5% hits. AID 1259415, 2018; in the data active = activity change below about -60%; inconclusive = no clear call, values can overlap the other calls; inactive = above about -39%
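Compounds were evaluated in HFFs infected with an HCMV luciferase reporter virus (MOI 1 PFU/cell). Luciferase in lysates collected 72 h post infection served as the replication measure.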
HCV inhibitor = qHTS Assay for Inhibitors of Hepatitis C Virus (HCV); Huh7.5.1 HCVcc-Cre infection, luciferase reporter, 44 h; Potency, µM (top dose mostly 41.8 µM), usual class: inhibitors; 340,000 compounds, 3.4% hits; AID 651820, 2012
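Cells (1,000/well) were plated 4 h before compound, then infected with HCVcc-Cre virus (~0.5 moi). After 44 h further culture, infection was read as luciferase luminescence following a 15 min substrate incubation at room temperature.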
FMDV inh = High Throughput Screening for Foot and Mouth Disease Virus Antivirals; 410,000 compounds, 1.2% hits; FMDV antiviral cell-based qHTS; Potency, µM (doses to about 57.9 µM), actives largely listed as inhibitors; calls by dose curve; tested in HEK293T cells; note: read-out not given here; nearly all actives have a fitted effect of over 45% in size
WI-38 cytotox = High Content Assay for Compounds that inhibit the Assembly of the Perinucleolar Compartment: WI-38 Cytotoxicity; WI-38 normal lung fibroblasts, ATPLite luminescence ATP viability, 24 h; shares compounds with MARV entry inh; AID 2729, 2010; Potency, µM (highest dose often 46.1 µM), most hits filed as inhibitors; 120 tested, under 10 active
PNC assembly inh = High Content Assay for Compounds that inhibit the Assembly of the Perinucleolar Compartment: Confirmation of PNC Inhibition. 120 compounds, 50% hits. AID 2730, 2010. shares compounds with MARV entry inh. PC3M PTB-GFP, PNC prevalence imaging, 16 h. Potency, µM (top dose mostly 46.1 µM), hits mostly inhibitors
PC3M casp3-7 = High Content Assay for Compounds that inhibit the Assembly of the Perinucleolar Compartment: PC3M Caspase 3/7 Activation. shares compounds with MARV entry inh. PC3M-GFP caspase 3/7 activation, luminescence, 24 h. activity change, positive = activation, % at 46.1 µM. 120 tested, under 10 active. AID 2731, 2010
Numbers stand for hits; n = inactive; u = inconclusive; x = not tested or not shown; [ ] = dose if it differs, or a comment. Hits are enriched below; roughly 7.9% of the tested compounds scored in any of these assays. Unless noted, calls come from the whole dose curve; as a rule, active = well fitted curve in the direction sought with a large enough effect; inconclusive = small, poorly fitted or top-dose-only effect, or another doubt; inactive = no such curve, though single readings can be large; an effect the other way counts as inactive or inconclusive.

SMILES | MARV entry inh | Lassa entry inh | HCMV antiviral | HCV inhibitor | FMDV inh | others
COc1cc(NC(=O)COc2ccc(-n3cnnn3)cc2)cc(OC)c1OC | n | n | n | 11µM | u
COc1ccc(CNC(=O)[C@H](C)NC(=O)[C@@H]2Cc3ccccc3CN2)cc1 | n | n | n | n | n
CCOc1ccc(-n2c(-c3ccccc3)c[n+]3c2CCC3)cc1 | u | u | n | n | u
CCOC(=O)C1CCN(C(=O)COC(=O)CNC(=O)c2ccc(C(C)(C)C)cc2)CC1 | n | n | n | n | n
O=C(CCCSc1ccccc1)Nc1ccc(Cl)c(S(=O)(=O)N2CCOCC2)c1 | u | u | n | u | 25.1µM
CC(C)(C)C(=O)NCc1ccc(C(=O)CSc2nnc3n2CCCCC3)s1 | x | x | n | x | n
COc1ccc(-n2c(C)c([N+](=O)[O-])c3ccc(O)c(CN4CCCCC4)c32)cc1 | n | n | -72.8 | n | u
Cc1ccc(OCC(=O)c2cc(C)n(C)c2C)c([N+](=O)[O-])n1 | n | u | -71.4 | n | n
CCc1ccc(S(=O)(=O)/N=C2/C=C(Sc3ncn[nH]3)C(=O)c3ccccc32)cc1 | u | 12.6µM | x | 2.82µM | 31.6µM | WI-38 cytotox=u;PNC assembly inh=28.2µM;PC3M casp3-7=n
COc1cc(OC)cc(C(=O)NC(=S)NNC(=O)c2cnccn2)c1 | u | u | -88.8 | u | n
CC(C)(C)OC(=O)NCc1ccc(CNC(=O)c2nc[nH]c2C(=O)N2CCN(c3ccccc3)CC2)cc1 | x | x | n | u | 20µM
Cc1ccccc1Cc1c(C)nc2nc(SCC(=O)NCCCN3CCCC3)nn2c1C | u | n | n | u | n
COc1ccc(OC)c(NC(=O)COC(=O)[C@H](Cc2ccccc2)NC(=O)c2ccco2)c1 | x | x | n | n | n
N#CCSc1nc2c(cc1C#N)CCCCCC2 | n | u | -68 | u | n
CCOC(=O)C1(Cc2cccc(F)c2)CCN(Cc2ccon2)CC1 | n | n | n | n | n
c1ccc2sc(-c3ccc4c(c3)OCO4)nc2c1 | u | 9.2µM | x | u | n
Cc1oc(-c2ccccc2Cl)nc1CSCC(=O)N1CCCC1 | u | 0.651µM | -77.6 | u | n | WI-38 cytotox=n;PNC assembly inh=3.98µM;PC3M casp3-7=n
CC(C)Cc1ccc(CN2CCCC(NC(=O)c3cccc(-n4cnnc4)c3)C2)cc1 (stereo unspecified) | u | n | -60.2 | u | u
COc1ccc(-c2c(C)c3ccc(O)c(CN4CCCC4)c3oc2=O)cc1 | x | n | n | x | n
CCOc1ccccc1-n1nnc(-c2nsc(NC(=O)c3ccc(C)cc3)n2)c1C | x | n | -75 | x | u
CC(=O)c1ccc(OCCCC(=O)Nc2cc(S(=O)(=O)N(C)C)ccc2C)cc1 | n | n | n | n | n
COc1ccc(C(=O)Nc2ccc(NC(=O)C3CCCCC3)nc2)cc1 | n | n | n | n | n
CN(CCO)C(=O)c1cn(C2CCN(Cc3c(F)cccc3Cl)CC2)nn1 | x | x | x | x | n
COC(=O)c1sccc1NC(=O)c1c(-c2ccccc2)noc1C | u | n | n | n | u
CCNS(=O)(=O)c1ccc(NC(=O)Nc2cc(C)ccc2OC)cc1 | x | x | n | 12.6µM | n
SMILES | MARV entry inh | Lassa entry inh | HCMV antiviral | HCV inhibitor | FMDV inh | others
Cc1cccc(-c2nc3cc(NC(=O)C4CCCO4)ccc3o2)c1 (stereo unspecified) | 7.1µM | 7.9µM | n | n | n
Cc1c(Cl)cccc1NC(=S)NC(=O)c1cncc(Br)c1 | n | 3.2µM | -65 | n | n
C/C1=C\[C@@H](C)C/C=C/[C@H]2[C@@H]3O[C@]3(C)[C@@H](C)[C@H]3[C@H](Cc4c[nH]c5ccccc45)NC(=O)[C@]32C(=O)/C=C/C(=O)[C@@H]1O | x | x | x | n | 31.6µM
COc1ccccc1NC(=O)c1c(Nc2ccccc2C)sc(C(=O)Nc2cccc(Cl)c2)c1N | u | u | -97 | 13µM | 7.9µM
O=C(NC(=S)Nc1ccccc1N1CCOCC1)c1cccs1 | u | n | -71.9 | n | u
O=c1cc(N2CCCC2)c2ccccc2o1 | n | n | n | 11µM | n
Cc1cccc(CNC(=O)c2cnn(-c3nccc(-c4cccs4)n3)c2C2CC2)n1 | x | x | x | x | n
Cc1ccc(-c2cc(C(=O)N3N=C(C(F)F)CC3(O)C(F)F)c3ccccc3n2)cc1C (stereo unspecified) | n | n | -89 | u | n
CC(Oc1ccc(Cl)cc1Cl)C(=O)Nc1ccc2oc(-c3ccncc3)nc2c1 (stereo unspecified) | 2.1µM | u | -74 | 7.1µM | u
O=C(c1csc(Nc2cccc3ccccc23)n1)N1CCCC1 | x | x | n | n | n
CCC(C)NC(=O)c1ccccc1NC(=O)C1COc2ccccc2O1 (stereo unspecified) | x | x | u | 22µM | u
COc1cc(/C=C/C(=O)N2CCN(CC(O)COc3ccccc3)CC2)cc(OC)c1OC (stereo unspecified) | n | n | -82 | n | u
O=C(NCCCN1CCN(c2ccc(F)cc2)CC1)NC12CC3CC(CC(C3)C1)C2 | u | u | -79.4 | u | n
Cc1ccc(-c2nnc(Nc3ccccc3)c3ccccc23)cc1S(=O)(=O)N1CCN(C)CC1 | n | n | n | x | n
C[C@H](O)[C@@H]1C(=O)N2CCc3c([nH]c4ccccc34)[C@@H]2C[C@@H]1N(C)Cc1ccc(Cl)cc1 | x | x | n | x | n
O=[N+]([O-])c1cc(N=Nc2ccc3ccccc3c2)ccc1O | x | x | n | n | n
COc1ccc(NC(=O)c2cc(-c3ccccc3Cl)on2)cc1OC | n | n | n | n | n
Cc1ccc(C(C(=O)NC2CCCC2)N(Cc2ccc3c(c2)OCO3)C(=O)c2snc(C(N)=O)c2N)cc1 (stereo unspecified) | u | n | n | n | n
Cc1ccccc1-c1nc(N2CCNCC2)c2ccccc2n1 | x | x | x | x | n
Cc1ccc(-c2nc3cc(NC(=O)C(C)C)ccc3o2)cc1C | u | u | n | u | n
O=C(Nc1ccc(Cn2cccn2)cc1)c1ccc(COc2cccc(Br)c2)cc1 | 0.56µM | 5.6µM | n | 10µM | n
O=C1NC[C@@H](CCCCN2CCN(CCc3ccccc3)C(=O)C2=O)N(CC2CCCCC2)C1=O | x | x | n | x | n
O=C(/C=C/c1ccc(O)c(O)c1)NC(=O)c1ccccc1O | x | x | n | n | n
CN1CCN(CC(O)COc2ccc(C34CC5CC(CC(C5)C3)C4)cc2)CC1 (stereo unspecified) | u | n | u | 10µM | n
Cc1ccc(S(=O)(=O)NCC(=O)OCC(=O)N(CCC#N)c2ccccc2)cc1 | n | n | -64 | n | n
CC[n+]1c(C)sc2c(C)cc(C)cc21 | n | n | n | n | n
